Screening results: PubChem, National Center for Advancing Translational Sciences (NCATS)
Tau FP inhib: qHTS for Inhibitors of Tau Fibril Formation, Fluorescence Polarization; Microtubule-associated protein tau (Homo sapiens), P10636; K18 P301L tau heparin fibrillization, Alexa594 FP, 6 h; Potency, µM (top dose mostly 57.7 µM), for inactives: at the highest dose activity, negative = inhibition, actives largely listed as inhibitors; 0.39% of 280,000 active; AID 1468, 2008; also: nearly all actives have a fitted effect of over 55% in size
Target sequence (P10636 561-689 P618L limits assumed): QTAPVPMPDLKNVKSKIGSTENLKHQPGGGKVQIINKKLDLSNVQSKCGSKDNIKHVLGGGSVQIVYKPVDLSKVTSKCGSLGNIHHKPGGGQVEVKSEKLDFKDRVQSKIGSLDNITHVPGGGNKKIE
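Steps: dispense K18 P301L tau (15 uM plus 0.24 uM Alexa 594 tracer, final) in pH 7 sodium acetate; add compound; add heparin (20 uM final); incubate 6 hr, 37 C; add ThT (30 uM final); after 1 hr ambient, read FP.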
Tau fluor counter: Counterscreen qHTS for Inhibitors of Tau Fibril Formation, Fluorescence Polarization; tau K18 P301L Alexa594 fluorescence, heparin fibrillization; Potency, µM (top dose mostly 57.7 µM), for the others: at the top dose activity change, negative = decrease; 0.93% of 280,000 active; AID 1463, 2008; also: nearly all actives have a fitted effect of over 55% in size
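Human tau K18 P301L (15 uM unlabeled, 0.24 uM Alexa 594-labeled) in 100 mM sodium acetate pH 7 with 20 uM heparin, 6 hr at 37 C. ThT 30 uM added, 1 hr ambient; Alexa 594 FP and total fluorescence read at 555/632 nm.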
Tau fibril ThT: qHTS for Inhibitors of Tau Fibril Formation, Thioflavin T Binding. Microtubule-associated protein tau (Homo sapiens), P10636. recombinant tau K18 P301L (four-repeat tau fragment), heparin-induced fibrillization, ThT fluorescence. Potency, µM (doses to about 57.4 µM), inactives show at the top dose activity, negative = inhibition, usual class: inhibitors. 2.1% of 270,000 active. AID 1460, 2008; also: nearly all actives have a fitted effect of over 55% in size
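Recombinant human tau K18 fragment […] carrying P301L, 15 uM unlabeled plus 0.24 uM Alexa 594-labeled, was fibrillized with 20 uM heparin in 100 mM sodium acetate pH 7 for 6 hr at 37 C; 30 uM ThT fluorescence read after 1 hr.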
Gal4-VP16 FLuc: VP16 counterscreen qHTS for inhibitors of ROR gamma transcriptional activity; Drosophila S2 Gal4-VP16 UAS-luciferase, luminescence, 20 h; Potency, µM (doses to about 53.6 µM), for inactives: at the highest dose activity, negative = inhibition, actives largely listed as inhibitors; 3.5% of 310,000 active;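 also: Gal4-VP16 expression switched on by copper sulfate through the metallothionein promoter; nearly all actives have a fitted effect of over 50% in size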
RORg inh: qHTS for inhibitors of ROR gamma transcriptional activity; Nuclear receptor ROR-gamma (Mus musculus), P51450; Drosophila S2 Gal4-RORgamma UAS-luciferase reporter, 20 h; Potency, µM (titrated, usually from 53.6 µM), for inactives: at the highest dose activity change, negative = inhibition, hits mostly inhibitors; 5.4% of 310,000 active; AID 2551, 2010; also: nearly all actives have a fitted effect of over 60% in size
Target sequence (P51450 whole entry, looked up, the tested form may be a part): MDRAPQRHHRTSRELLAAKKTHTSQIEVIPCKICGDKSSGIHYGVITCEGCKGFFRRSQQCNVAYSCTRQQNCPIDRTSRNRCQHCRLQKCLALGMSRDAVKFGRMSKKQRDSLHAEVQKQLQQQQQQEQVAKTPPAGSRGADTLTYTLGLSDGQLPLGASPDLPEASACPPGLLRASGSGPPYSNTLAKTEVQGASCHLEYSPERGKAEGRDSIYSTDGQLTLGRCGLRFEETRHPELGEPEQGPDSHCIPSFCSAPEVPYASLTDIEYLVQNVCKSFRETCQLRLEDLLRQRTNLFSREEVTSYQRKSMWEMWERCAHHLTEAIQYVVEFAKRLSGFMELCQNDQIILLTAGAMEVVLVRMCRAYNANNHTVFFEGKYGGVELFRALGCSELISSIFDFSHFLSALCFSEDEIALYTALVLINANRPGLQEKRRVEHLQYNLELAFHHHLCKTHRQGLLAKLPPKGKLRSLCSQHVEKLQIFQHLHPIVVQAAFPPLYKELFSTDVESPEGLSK
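Read-out: Photinus luciferase luminescence; inhibitors lower reporter signal. Insect Schneider cells with Gal4-ROR gamma fusion under metallothionein promoter, UAS reporter; 700 uM final copper sulfate induction, 20 hr, ambient temperature.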
An asterisk follows results filed as active; [ ] = another dose, or the depositor's remark. In the library only some 7.3% were active in any assay of this set; here they are far more common. Calls follow the shape of the dose curve; as a rule, active = well fitted curve in the direction sought with a large enough effect; inconclusive = small, poorly fitted or top-dose-only effect, or another doubt; inactive = no such curve, though single readings can be large; an effect the other way counts as inactive or inconclusive. % is scaled to controls: 0 for no effect and ±100 for the full control effect; potency is read from the fitted curve at half-maximal effect.

What do the screens show for `Cn1c(=O)c2c(SCC(=O)NCc3ccco3)nc(-c3ccccc3)nc2n(C)c1=O`?
Tau FP inhib: -8.0%; Tau fluor counter: 6.9%; Tau fibril ThT: 7.6%

Results for Cc1ccc(OCC(=O)N2CCCC(CO)(CCOc3ccccc3)C2)cc1 (centres undefined) ?
Gal4-VP16 FLuc: -7.8%; RORg inh: 6.6%

What do the screens show for `c1ccc2c(c1)Cc1cc3cc4c(cc3nc1-2)OCO4`?
Tau FP inhib: 12.2%; Tau fluor counter: inconclusive; Tau fibril ThT: 3.16µM*; Gal4-VP16 FLuc: 2.24µM*; RORg inh: 2.24µM*

Results for S=C1NCCc2ccccc2C1c1ccccc1 (centres undefined) ?
Tau FP inhib: 10.0%; Tau fluor counter: 1.8%; Tau fibril ThT: 6.5%; Gal4-VP16 FLuc: 0.159µM*; RORg inh: 0.224µM*

How did Cc1ccc(Cl)cc1S(=O)(=O)N1CCC(C(=O)NC2CCN(Cc3ccccc3)CC2)CC1 do in these assays?
Gal4-VP16 FLuc: 22.4µM*; RORg inh: inconclusive

Results for COC(=O)c1ccc(C(NC(=O)OCc2ccccc2)/C(=C/[C@@H](C)C(=O)NC2CCCCC2)c2cccnc2)cc1 (some centres undefined) ?
Tau FP inhib: 5.8%; Tau fluor counter: 1.5%; Tau fibril ThT: -6.0%; Gal4-VP16 FLuc: 0.5%; RORg inh: inconclusive

What do the screens show for `Cc1cc(C)cc(NC(=S)N2CCN(S(=O)(=O)c3ccccc3)CC2)c1`?
Gal4-VP16 FLuc: inconclusive; RORg inh: 11.2µM*

What do the screens show for `Cc1cccc(C)c1OCc1nc2c3c(-c4ccccc4)c(-c4ccccc4)oc3ncn2n1`?
Tau FP inhib: -2.6%; Tau fluor counter: -8.4%; Tau fibril ThT: -4.5%

Results for CCOc1ccc(C2C(C#N)=C(N)SC(N)=C2C#N)cc1OCC ?
Tau FP inhib: -1.3%; Tau fluor counter: inconclusive; Tau fibril ThT: inconclusive; Gal4-VP16 FLuc: 7.94µM*; RORg inh: -28.3%

How did COc1ccc(C2CC(=O)N3CN(c4ccccc4F)CSC3=C2C#N)cc1OC (centres undefined) do in these assays?
Tau FP inhib: inconclusive; Tau fluor counter: -24.4%; Tau fibril ThT: 28.2µM*; Gal4-VP16 FLuc: -5.2%; RORg inh: 21.3%

Results for COc1ccccc1/C=C/C=N/NC(=O)c1ccccn1 ?
Tau FP inhib: 2.3%; Tau fluor counter: -3.8%; Tau fibril ThT: inconclusive; Gal4-VP16 FLuc: inconclusive; RORg inh: inconclusive

What do the screens show for `CCOC(=S)SCC(=O)Nc1nccs1`?
Tau FP inhib: -10.1%; Tau fluor counter: -11.0%; Tau fibril ThT: inconclusive; Gal4-VP16 FLuc: inconclusive; RORg inh: -13.7%

How did C=C(C)CNC(=S)N/N=C/c1c(F)cccc1F do in these assays?
Tau FP inhib: -0.1%; Tau fluor counter: -6.6%; Tau fibril ThT: -6.7%; Gal4-VP16 FLuc: 6.31µM*; RORg inh: 1.78µM*

How did Cc1ccc(C2CC2c2n[nH]c(=S)n2-c2cccc(Cl)c2)cc1 (centres undefined) do in these assays?
Tau FP inhib: -10.2%; Tau fluor counter: -20.2%; Tau fibril ThT: -5.8%; Gal4-VP16 FLuc: 7.08µM*; RORg inh: 2.51µM*

What do the screens show for `N=c1c2c(-c3ccccc3)c(-c3ccccc3)n(Cc3ccco3)c2ncn1CCCO`?
Tau FP inhib: -6.0%; Tau fluor counter: -4.2%; Tau fibril ThT: -15.6%; Gal4-VP16 FLuc: 3.16µM*; RORg inh: 3.16µM*

How did C/C(=N\NC(=O)Cc1ccccc1)c1cccs1 do in these assays?
Tau FP inhib: 4.3%; Tau fluor counter: -0.3%; Tau fibril ThT: -3.1%; Gal4-VP16 FLuc: -1.1%; RORg inh: -1.8%

How did O=C(O)c1ccc(S(=O)(=O)NC2CCCc3ccccc32)cc1 (centres undefined) do in these assays?
Tau FP inhib: 2.3%; Tau fluor counter: 1.7%; Tau fibril ThT: -0.8%; Gal4-VP16 FLuc: -9.4%; RORg inh: 20.1%

How did CC1(C)CO[C@@H](CC(=O)O)CN1 do in these assays?
Tau FP inhib: 2.2%; Tau fluor counter: -6.4%; Tau fibril ThT: -2.1%; Gal4-VP16 FLuc: -1.1%; RORg inh: -9.0%

Results for NC(=S)N/N=C1\CC(n2nnn(-c3cccc(Cl)c3)c2=S)C2COC1O2 (centres undefined) ?
Tau FP inhib: 3.1%; Tau fluor counter: -14.5%; Tau fibril ThT: -8.1%; Gal4-VP16 FLuc: inconclusive; RORg inh: 3.98µM*

Results for COc1cc(NC(=O)CN2Cc3ccccc3C2=O)cc(OC)c1OC ?
Tau FP inhib: 0.5%; Tau fluor counter: 1.7%; Tau fibril ThT: 6.2%

What do the screens show for `CCOC(=O)c1c(NC(=O)c2ccc(S(=O)(=O)N3CCC(C)CC3)cc2)sc2c1CCN(C)C2`?
Tau FP inhib: -6.3%; Tau fluor counter: -7.4%; Tau fibril ThT: inconclusive

What do the screens show for `COc1ccc(CNc2nc(-c3ccccc3OC)nc3ccccc23)c(OC)c1`?
Tau FP inhib: inconclusive; Tau fluor counter: -29.8%; Tau fibril ThT: inconclusive; Gal4-VP16 FLuc: inconclusive; RORg inh: 12.6µM*

Results for O=C(N/N=C/c1ccc(N2CCOCC2)s1)c1ccccc1Cl ?
Tau FP inhib: -2.9%; Tau fluor counter: -17.5%; Tau fibril ThT: inconclusive; Gal4-VP16 FLuc: inconclusive; RORg inh: 7.94µM*

How did CNc1ccc(/C=C2\CSc3ccccc3C2=O)cc1[N+](=O)[O-] do in these assays?
Tau FP inhib: -1.2%; Tau fluor counter: 14.2%; Tau fibril ThT: 2.51µM*; Gal4-VP16 FLuc: 2.3%; RORg inh: inconclusive

What do the screens show for `CCC(C)N(C(=O)c1csnn1)C(C(=O)NC1CCCC1)c1ccccc1F` (centres undefined)?
Gal4-VP16 FLuc: 3.2%; RORg inh: -14.4%

Results for Cc1cccc(NCc2ccc(Br)cc2)n1 ?
Gal4-VP16 FLuc: 14.7%; RORg inh: -28.0%

Results for CCOC(=O)C1=C(C)NC(=O)NC1/C=C\c1ccccc1 (centres undefined) ?
Gal4-VP16 FLuc: -11.2%; RORg inh: 1.0%

Results for O=C(N=Nc1c(O)n(Cc2ccccc2)c2ccccc12)c1cc2ccccc2cc1O ?
Tau FP inhib: inconclusive; Tau fluor counter: -23.4%; Tau fibril ThT: 12.6µM*; Gal4-VP16 FLuc: -46.2%; RORg inh: inconclusive

What do the screens show for `Cc1cccc(OCCn2c(S(=O)(=O)O)nc3ccccc32)c1`?
Tau FP inhib: 0.8%; Tau fluor counter: 0.9%; Tau fibril ThT: -2.7%; Gal4-VP16 FLuc: -2.2%; RORg inh: 17.8%

Results for O=C(c1ccc(Cl)cc1)N1CCN(c2ccnc3cc(Cl)ccc23)CC1 ?
Tau FP inhib: -8.3%; Tau fluor counter: -11.7%; Tau fibril ThT: inconclusive; Gal4-VP16 FLuc: 25.1µM*; RORg inh: inconclusive

Results for CCOc1ccc(-c2nnc(-c3ccncc3)o2)cc1 ?
Tau FP inhib: 3.8%; Tau fluor counter: 0.6%; Tau fibril ThT: -11.4%; Gal4-VP16 FLuc: inconclusive; RORg inh: 12.6µM*
